{"source": "PubChem BioAssay (NCATS)", "key": {"[1]": {"molecular_target": "Calcium and integrin-binding protein 1 (Homo sapiens) (UniProt Q99828)", "sequence (Q99828 whole entry, looked up)": "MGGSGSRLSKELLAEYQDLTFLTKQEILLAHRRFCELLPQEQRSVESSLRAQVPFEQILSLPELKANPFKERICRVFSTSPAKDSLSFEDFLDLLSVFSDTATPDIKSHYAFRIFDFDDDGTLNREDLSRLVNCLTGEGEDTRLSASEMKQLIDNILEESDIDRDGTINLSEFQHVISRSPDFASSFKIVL", "test": "Primary qHTS for Identification of Calcium Integrin Binding Protein 1 (CIB1) Competitor (AID 1508620);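 further: GST tagged CIB1 binding a fluorescein labelled alphaIIb integrin peptide tracer; top concentration of the series differs between compounds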", "in_short": "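Fluorescence polarization competition: CIB1-GST (1 uM final) preincubated with compound 15 min at room temperature, then FITC-labeled alphaIIb peptide (100 nM final) added for another 15 min. Polarization read at Ex 480/Em 540.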"}, "[2]": {"molecular_target": "Lysosomal acid glucosylceramidase (Homo sapiens) (UniProt P04062)", "sequence (P04062 whole entry, looked up)": "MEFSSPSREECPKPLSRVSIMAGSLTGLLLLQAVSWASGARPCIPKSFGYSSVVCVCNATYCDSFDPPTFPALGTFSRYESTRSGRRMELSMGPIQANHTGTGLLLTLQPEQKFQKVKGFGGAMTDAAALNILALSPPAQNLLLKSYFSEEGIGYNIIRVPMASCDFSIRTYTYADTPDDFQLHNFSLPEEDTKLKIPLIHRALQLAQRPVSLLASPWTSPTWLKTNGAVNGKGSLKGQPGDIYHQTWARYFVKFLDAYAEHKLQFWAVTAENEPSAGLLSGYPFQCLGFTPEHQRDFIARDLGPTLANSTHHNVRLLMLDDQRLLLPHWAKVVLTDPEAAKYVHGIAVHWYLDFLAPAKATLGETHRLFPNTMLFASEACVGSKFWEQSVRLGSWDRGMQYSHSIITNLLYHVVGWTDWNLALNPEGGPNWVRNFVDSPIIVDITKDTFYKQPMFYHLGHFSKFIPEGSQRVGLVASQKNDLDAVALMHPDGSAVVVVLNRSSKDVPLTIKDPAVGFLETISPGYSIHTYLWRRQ", "test": "Glucocerebrosidase-p2 (AID 348; in the data active means potency below about 10 µM; further: potency means the concentration at half of the fitted maximal effect)", "conditions": "purified GBA, blue fluorogenic substrate, 40 min", "in_short": "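Normal human glucocerebrosidase (0.2 nM) with blue fluorogenic substrate (80 uM final) in citrate/phosphate pH 5.9 with 10mM sodium taurocholate, 0.01% tween-20; 40 min RT, NaOH/glycine stop; fluorescence Ex 365/Em 440; AC50 from a titration from 0.6 nM upwards.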"}, "[3]": {"molecular_target": "Cytochrome P450 1A2 (Homo sapiens) (UniProt P05177)", "test": "p450-cyp1a2 (AID 410; calls by dose curve; further: potency means the concentration at half of the fitted maximal effect)", "in_short": "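20nM CYP1A2, 100uM Luciferin-ME (=Km), 100mM KPO4; cpd 10 min RT; +NADPH regen, 60 min RT; stop/detect 20 min; luminescence. Normalized to furafylline 57 uM = full inhibition.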"}, "[4]": {"test": "NFAT Signaling Pathway (AID 444; active means well fitted curve in either direction with a large enough effect, not every such curve was filed as active)", "conditions": "Jurkat NFAT-bla M1, carbachol, beta-lactamase ratio, 5 h; at 7.69 µM (top of the series) unless noted", "in_short": "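Jurkat cells carrying an NFAT-driven β-lactamase reporter and co-transfected muscarinic M1 receptor were treated with compound plus carbachol (1 uM final, an EC50 level) for 5 h at 37 °C. CCF4 loading followed for 1 h at RT; 460/530 nm ratio gave %activity.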"}, "[5]": {"test": "Stat Signaling Pathway (AID 446; active means well fitted curve in either direction with a large enough effect, not every such curve was filed as active;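 further: ME-180 cervical cancer cells given 40 pM IL-6 alongside compound; SIE-controlled beta-lactamase reporter measured as 460/530 nm FRET emission ratio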)", "conditions": "ME-180 SIE beta-lactamase reporter, IL-6 stimulated, 5 h; at 7.69 µM (top of the series) unless noted", "in_short": "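Normalization used AC90 stimulation (300 pM IL-6) and AC90 inhibition (125 nM pan-JAK inhibitor at 40 pM IL-6). The underlying signal is SIE-driven beta-lactamase in ME-180 cells after 5 h IL-6 exposure with compound.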"}, "[6]": {"molecular_target": "Glucocorticoid receptor (Homo sapiens) (UniProt P04150)", "sequence (P04150 whole entry, looked up, the tested form may be a part)": "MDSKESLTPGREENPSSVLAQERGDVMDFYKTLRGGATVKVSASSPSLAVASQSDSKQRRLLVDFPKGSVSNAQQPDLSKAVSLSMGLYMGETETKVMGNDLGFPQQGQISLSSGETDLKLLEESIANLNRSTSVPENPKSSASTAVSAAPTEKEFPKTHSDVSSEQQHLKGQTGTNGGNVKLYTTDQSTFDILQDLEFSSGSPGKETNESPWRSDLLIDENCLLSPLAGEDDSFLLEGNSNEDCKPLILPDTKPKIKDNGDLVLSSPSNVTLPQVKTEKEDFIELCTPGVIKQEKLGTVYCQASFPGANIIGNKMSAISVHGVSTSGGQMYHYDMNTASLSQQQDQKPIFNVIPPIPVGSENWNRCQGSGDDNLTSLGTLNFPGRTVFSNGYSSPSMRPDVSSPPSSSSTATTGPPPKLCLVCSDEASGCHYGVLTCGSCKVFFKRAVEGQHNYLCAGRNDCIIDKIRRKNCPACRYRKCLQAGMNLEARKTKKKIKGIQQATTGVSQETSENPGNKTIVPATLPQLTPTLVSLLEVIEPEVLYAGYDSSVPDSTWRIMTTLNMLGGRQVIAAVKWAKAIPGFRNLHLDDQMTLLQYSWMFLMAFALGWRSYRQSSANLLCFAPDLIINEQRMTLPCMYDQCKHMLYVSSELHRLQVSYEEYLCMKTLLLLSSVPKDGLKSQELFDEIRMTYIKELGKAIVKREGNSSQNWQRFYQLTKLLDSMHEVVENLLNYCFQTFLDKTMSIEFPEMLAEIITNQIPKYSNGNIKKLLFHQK", "test": "GR-GFP Redistribution (AID 450;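 active means compounds whose dose series gives a full or clear partial fitted curve of increased nuclear translocation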; further: potency means the concentration at half of the fitted maximal effect)", "conditions": "U2OS GR-GFP nuclear translocation, laser cytometry, 2 h"}, "[7]": {"molecular_target": "Glucocorticoid receptor (Homo sapiens) (UniProt P04150)", "test": "GR-EFC Redistribution (AID 451; calls by dose curve; further: potency means the concentration at half of the fitted maximal effect)", "conditions": "CHO-K1 GR-EFC translocation, beta-gal luminescence, 2 h", "in_short": "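CHO-K1 cells stably expressing nuclear-localized β-gal enzyme acceptor and GR fused C-terminally to the enzyme donor fragment; ligand-driven nuclear translocation restores β-gal by complementation. Compounds titrated up to 46 uM final, 2 h at 37 °C; luminescence read.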"}, "[8]": {"molecular_target": "Mitogen-activated protein kinase 10 (Mus musculus) (UniProt Q61831)", "test": "JNK3 AlphaScreen Assay (AID 530; active means well fitted curve in either direction with a large enough effect, not every such curve was filed as active)", "in_short": "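Biotinylated GST-cJun(1-79) served as substrate for JNK3 in HepG2 lysates stimulated with IL-1beta and TNF-alpha. ATP was 10 uM final, pH 7.6. Ser73 phosphorylation was quantified by AlphaScreen (680 nm excitation).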"}, "[9]": {"molecular_target": "3',5'-cyclic-AMP phosphodiesterase 4B (Homo sapiens) (UniProt Q07343)", "test": "qHTS Assay for Inhibitors of PDE-IV (AID 607; active means well fitted activation curve with a large enough effect in the main read-out, with a control signal flat, not every such curve was filed as active)", "in_short": "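HEK293 ACTOne cells with CNG channel (1000/well), endogenous PDE4; membrane potential dye, compounds up to 22.9 uM final. Fluorescence Ex 535/Em 590; RO 20-1724 (100 uM final) as reference.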"}, "[10]": {"molecular_target": "Cytochrome P450 3A4 (Homo sapiens) (UniProt P08684)", "sequence (P08684 whole entry, looked up)": "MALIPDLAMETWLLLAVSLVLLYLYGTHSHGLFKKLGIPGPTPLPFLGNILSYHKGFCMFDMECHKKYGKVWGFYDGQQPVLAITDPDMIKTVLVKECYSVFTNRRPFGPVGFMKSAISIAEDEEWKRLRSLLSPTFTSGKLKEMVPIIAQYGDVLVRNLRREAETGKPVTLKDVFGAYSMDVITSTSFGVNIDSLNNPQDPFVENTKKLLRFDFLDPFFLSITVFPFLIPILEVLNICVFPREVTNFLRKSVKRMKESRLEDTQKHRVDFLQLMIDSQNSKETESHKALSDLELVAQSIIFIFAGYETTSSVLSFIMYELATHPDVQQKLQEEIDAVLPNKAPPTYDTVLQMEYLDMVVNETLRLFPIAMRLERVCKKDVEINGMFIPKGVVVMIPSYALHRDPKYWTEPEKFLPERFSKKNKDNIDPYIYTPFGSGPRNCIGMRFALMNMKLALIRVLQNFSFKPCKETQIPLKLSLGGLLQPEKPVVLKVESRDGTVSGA", "test": "qHTS Assay for Activators of Cytochrome P450 3A4 (AID 885); further: nearly all actives have a fitted effect of over 65% in size", "in_short": "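Human CYP3A4 dealkylates Luciferin-PPXE to luciferin, which luciferase detection converts to light. Substrate was at its KM (25uM), buffer 200mM KPO4, reaction 60 min at RT.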"}, "[11]": {"molecular_target": "Cytochrome P450 2C19 (Homo sapiens) (UniProt P33261)", "sequence (P33261 whole entry, looked up)": "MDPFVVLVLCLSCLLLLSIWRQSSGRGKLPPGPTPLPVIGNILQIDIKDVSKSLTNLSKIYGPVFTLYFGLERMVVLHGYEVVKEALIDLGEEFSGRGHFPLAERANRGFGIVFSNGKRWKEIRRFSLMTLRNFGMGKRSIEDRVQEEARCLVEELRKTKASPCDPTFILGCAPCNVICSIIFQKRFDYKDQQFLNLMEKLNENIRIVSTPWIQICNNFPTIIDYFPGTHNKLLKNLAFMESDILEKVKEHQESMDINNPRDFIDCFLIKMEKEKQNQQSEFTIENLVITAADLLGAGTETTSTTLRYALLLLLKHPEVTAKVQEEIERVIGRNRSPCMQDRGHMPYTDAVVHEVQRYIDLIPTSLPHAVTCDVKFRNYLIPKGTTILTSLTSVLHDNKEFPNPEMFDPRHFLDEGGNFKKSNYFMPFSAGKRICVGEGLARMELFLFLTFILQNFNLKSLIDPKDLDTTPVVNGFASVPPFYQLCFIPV", "test": "qHTS Assay for Inhibitors and Substrates of Cytochrome P450 2C19 (AID 899); further: potency means the concentration at half of the fitted maximal effect; nearly all actives have a fitted effect of over 60% in size", "in_short": "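Human CYP2C19 (5nM) with Luciferin-H EGE at 10uM (its KM) in 50mM KPO4 was preincubated with compound for 10 min at 37C. NADPH regeneration started a 60 min 37C reaction. Luciferin was read by luminescence, normalized to 57uM ketoconazole.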"}, "[12]": {"test": "qHTS Assay for Lipid Storage Modulators (AID 1519; calls by dose curve)", "conditions": "Drosophila S3 cells, BODIPY lipid droplet/cell ratio, laser cytometry, cells loaded with oleic acid", "in_short": "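Cells seeded at 5,000 per well were treated with compounds over a concentration series and loaded with oleic acid (400 uM, as added). Lipid droplet fluorescence (488 nm excitation, 500-530 nm channel) was read by laser-scanning cytometry and normalized to 20 uM Triacsin C.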"}, "[13]": {"molecular_target": "Dual specificity protein kinase CLK4 (Homo sapiens) (UniProt Q9HAZ1)", "sequence (Q9HAZ1 whole entry, looked up)": "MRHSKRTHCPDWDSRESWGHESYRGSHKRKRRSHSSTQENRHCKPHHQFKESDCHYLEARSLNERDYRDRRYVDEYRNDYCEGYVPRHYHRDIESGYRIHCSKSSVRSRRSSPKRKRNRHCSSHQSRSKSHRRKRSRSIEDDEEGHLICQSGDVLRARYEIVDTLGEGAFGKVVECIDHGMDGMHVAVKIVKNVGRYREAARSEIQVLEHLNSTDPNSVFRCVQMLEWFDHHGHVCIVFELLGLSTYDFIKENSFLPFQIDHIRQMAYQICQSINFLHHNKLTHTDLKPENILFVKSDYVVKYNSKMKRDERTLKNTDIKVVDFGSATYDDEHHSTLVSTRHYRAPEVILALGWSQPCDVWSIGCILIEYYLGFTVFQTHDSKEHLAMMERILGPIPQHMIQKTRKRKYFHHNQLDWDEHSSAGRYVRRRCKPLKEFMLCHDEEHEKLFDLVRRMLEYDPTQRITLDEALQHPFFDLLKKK", "test": "qHTS Assay for Inhibitors of CDC-like Kinase 4 (Kinase-Glo Assay) (AID 1770); further: potency means the concentration at half of the fitted maximal effect; nearly all actives have a fitted effect of over 65% in size", "in_short": "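Clk4 25 nM, RS peptide 100 uM, ATP 1 uM, pH 7.5 Tris, 10 mM MgCl2, 2.5 mM DTT; 4.5 h RT; ATP depletion read by Kinase-Glo luminescence.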"}, "[14]": {"molecular_target": "Dual specificity protein kinase CLK4 (Homo sapiens) (UniProt Q9HAZ1)", "test": "qHTS Assay for Inhibitors of CDC-like Kinase 4 (ADP-FP Assay) (AID 1795); further: potency means the concentration at half of the fitted maximal effect; nearly all actives have a fitted effect of over 60% in size", "in_short": "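Kinase activity was followed as ADP output, converted from fluorescence polarization with a calibration curve. Reactions ran one hour at low ATP (1 uM) with RS peptide substrate.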"}, "[15]": {"molecular_target": "Ubiquitin carboxyl-terminal hydrolase 1 (Homo sapiens) (UniProt O94782)", "test": "Inhibitors of USP1/UAF1: Pilot qHTS (AID 504865);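 further: rhodamine fluorescence freed from ubiquitin-rhodamine substrate followed over time; top concentration of the series differs between compounds; nearly all actives have a fitted effect of over 35% in size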", "in_short": "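Enzyme-free wells gave the negative control, while test wells held 1nM USP1/UAF1 preincubated with compound for 15 min at room temperature. Ub-Rho at 150nM final started the reaction, and fluorescence at 480/540 nm was recorded kinetically.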"}, "[16]": {"test": "Primary qHTS for small molecule stabilizers of the endoplasmic reticulum resident proteome: Secreted ER Calcium Modulated Protein (SERCaMP) assay (AID 1508630)", "in_short": "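The SH-SY5Y reporter protocol was run at 3 concentrations up to 38.3 uM (primary) or 11 concentrations (follow-up): 16 h compound, 100 nM thapsigargin for 4 h, then extracellular luciferase luminescence.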"}, "[17]": {"molecular_target": "Rap guanine nucleotide exchange factor 3 (Homo sapiens) (UniProt O95398)", "sequence (O95398 whole entry, looked up)": "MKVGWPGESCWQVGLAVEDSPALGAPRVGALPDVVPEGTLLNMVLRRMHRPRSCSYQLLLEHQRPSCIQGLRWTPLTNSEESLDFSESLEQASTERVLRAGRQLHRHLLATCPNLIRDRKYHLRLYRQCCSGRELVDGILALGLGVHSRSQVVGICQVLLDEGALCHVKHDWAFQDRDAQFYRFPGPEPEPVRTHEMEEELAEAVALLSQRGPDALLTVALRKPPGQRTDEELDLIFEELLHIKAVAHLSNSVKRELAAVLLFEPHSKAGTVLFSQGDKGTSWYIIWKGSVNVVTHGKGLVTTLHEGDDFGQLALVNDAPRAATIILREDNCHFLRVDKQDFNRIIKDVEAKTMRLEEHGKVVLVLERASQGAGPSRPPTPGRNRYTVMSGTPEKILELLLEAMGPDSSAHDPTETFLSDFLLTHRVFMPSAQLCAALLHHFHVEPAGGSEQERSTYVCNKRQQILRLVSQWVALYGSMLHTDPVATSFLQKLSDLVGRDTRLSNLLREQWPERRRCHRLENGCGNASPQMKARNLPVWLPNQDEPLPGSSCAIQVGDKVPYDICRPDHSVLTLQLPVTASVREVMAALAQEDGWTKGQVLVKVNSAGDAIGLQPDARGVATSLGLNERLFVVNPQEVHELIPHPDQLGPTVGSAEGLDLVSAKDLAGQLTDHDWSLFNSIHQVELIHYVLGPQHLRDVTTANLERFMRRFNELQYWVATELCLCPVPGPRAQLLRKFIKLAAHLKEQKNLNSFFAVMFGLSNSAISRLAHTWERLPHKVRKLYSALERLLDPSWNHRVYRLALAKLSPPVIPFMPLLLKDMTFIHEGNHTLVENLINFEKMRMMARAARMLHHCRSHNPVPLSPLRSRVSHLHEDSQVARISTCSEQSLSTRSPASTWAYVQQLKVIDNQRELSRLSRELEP", "test": "Confirmatory qHTS for agonist of cAMP-regulated guanine nucleotide exchange factor 3 (EPAC1) (AID 1645881);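 further: EPAC1 catalysed release of BODIPY-GDP from Rap1B seen as fluorescence loss; nearly all actives have a fitted effect of over 75% in size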"}, "[18]": {"molecular_target": "Rap guanine nucleotide exchange factor 4 (Homo sapiens) (UniProt Q8WZA2)", "sequence (Q8WZA2 whole entry, looked up)": "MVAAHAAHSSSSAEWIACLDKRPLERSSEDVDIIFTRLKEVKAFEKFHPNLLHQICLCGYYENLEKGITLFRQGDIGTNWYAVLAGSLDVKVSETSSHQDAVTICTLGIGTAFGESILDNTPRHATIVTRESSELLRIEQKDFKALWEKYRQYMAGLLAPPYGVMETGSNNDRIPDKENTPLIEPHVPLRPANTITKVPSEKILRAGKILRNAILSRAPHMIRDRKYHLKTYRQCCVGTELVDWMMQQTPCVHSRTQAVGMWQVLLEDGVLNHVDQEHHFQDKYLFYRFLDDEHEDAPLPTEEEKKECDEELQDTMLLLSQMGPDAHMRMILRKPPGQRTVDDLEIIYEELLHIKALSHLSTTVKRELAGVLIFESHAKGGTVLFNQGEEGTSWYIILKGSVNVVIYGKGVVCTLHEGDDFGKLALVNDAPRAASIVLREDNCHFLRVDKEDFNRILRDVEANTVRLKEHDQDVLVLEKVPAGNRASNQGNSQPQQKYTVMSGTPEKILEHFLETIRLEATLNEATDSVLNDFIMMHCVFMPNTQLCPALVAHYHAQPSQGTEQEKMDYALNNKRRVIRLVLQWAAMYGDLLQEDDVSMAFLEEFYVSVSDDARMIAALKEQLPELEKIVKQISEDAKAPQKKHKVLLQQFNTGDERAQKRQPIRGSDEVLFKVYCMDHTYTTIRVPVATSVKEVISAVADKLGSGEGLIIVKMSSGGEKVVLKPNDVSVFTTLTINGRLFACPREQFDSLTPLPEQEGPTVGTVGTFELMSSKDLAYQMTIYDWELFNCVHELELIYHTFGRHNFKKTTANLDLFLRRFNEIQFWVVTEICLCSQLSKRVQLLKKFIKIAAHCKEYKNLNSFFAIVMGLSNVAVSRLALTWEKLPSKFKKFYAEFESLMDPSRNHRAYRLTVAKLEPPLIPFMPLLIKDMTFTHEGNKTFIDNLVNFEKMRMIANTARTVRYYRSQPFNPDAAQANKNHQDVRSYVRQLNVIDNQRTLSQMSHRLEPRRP", "test": "Confirmatory qHTS for agonist of cAMP-regulated guanine nucleotide exchange factor 4 (EPAC2) (AID 1645884);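 further: nucleotide exchange releases bodipy-GDP from Rap1 and this lowers its fluorescence; nearly all actives have a fitted effect of over 65% in size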"}, "[19]": {"molecular_target": "Rap guanine nucleotide exchange factor 4 (Homo sapiens) (UniProt Q8WZA2)", "test": "Confirmatory qHTS for antagonist of cAMP-regulated guanine nucleotide exchange factor 4 (EPAC2) (AID 1645885); further: nearly all actives have a fitted effect of over 25% in size"}, "[20]": {"molecular_target": "Rap guanine nucleotide exchange factor 3 (Homo sapiens) (UniProt O95398)", "test": "Counterscreen qHTS for antagonist of cAMP-regulated guanine nucleotide exchange factor 3 (EPAC1) (AID 1645888)", "in_short": "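Measured: fluorescence of BODIPY-GDP bound to Rap1B, which falls as exchange proceeds. Conditions include 50 uM competing GDP, 5 and 30 min reads, and a later cAMP challenge for antagonist detection.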"}}, "note": "Records with an inconclusive call do not appear. Entries that show only a call come without a potency. Calls of active or inactive are those of the source. Unless noted, the call rests on the fitted dose curve; in most records, active means well fitted curve in the direction sought with a large enough effect; inconclusive means small, poorly fitted or top-dose-only effect, or another doubt; inactive means no such curve, though single readings can be large; an effect the other way counts as inactive or inconclusive."}
{"smiles": "Cc1ccc(NS(=O)(=O)c2ccc(Cl)cc2)cc1C", "values": [{"measurement": "Potency", "setting": "[1]", "value": "inactive"}]}
{"smiles": "CC(C)c1ccccc1-c1nc(NCc2ccc(-c3cccnc3)cc2)c2occc2n1", "values": [{"measurement": "Potency", "setting": "[1]", "value": "inactive"}]}
{"smiles": "O=[N+]([O-])c1ccccc1CSc1nc2ncc(Br)cc2[nH]1", "values": [{"measurement": "Potency", "setting": "[1]", "value": "inactive"}]}
{"smiles": "N#CN1CCC(NS(=O)(=O)c2cccc(C(F)(F)F)c2)CC1", "values": [{"measurement": "Potency", "setting": "[1]", "value": "inactive"}]}
{"smiles": "CCOC(=O)Nc1sc2c(c1C(N)=O)CCCC2", "values": [{"measurement": "Potency", "setting": "[1]", "value": "inactive"}]}
{"smiles": "Cn1nnnc1Sc1ncnc2scc(I)c12", "values": [{"measurement": "Potency", "setting": "[1]", "value": "inactive"}]}
{"smiles": "O=C(CN1C(=O)N/C(=C\\c2cccn2-c2cccc(C(=O)O)c2)C1=O)Nc1ccccc1F", "values": [{"measurement": "Potency", "setting": "[1]", "value": "inactive"}]}
{"smiles": "COc1cccc(-c2ccc3ncnc(N(C)Cc4ccco4)c3c2)c1", "values": [{"measurement": "Potency", "setting": "[2]", "value": "> 11400 nM (inactive)"}, {"measurement": "Potency", "setting": "[3]", "value": "1260 nM (active)"}, {"measurement": "activity change, negative = inhibition", "setting": "[4]", "value": "-8.47% (inactive)"}, {"measurement": "activity, negative = inhibition", "setting": "[5]", "value": "-14.9% (inactive)"}, {"measurement": "Potency", "setting": "[6]", "value": "> 46000 nM (inactive)"}, {"measurement": "Potency", "setting": "[7]", "value": "> 46000 nM (inactive)"}, {"measurement": "outcome", "setting": "[8]", "value": "inactive"}, {"measurement": "Potency", "setting": "[9]", "value": "inactive"}, {"measurement": "Potency", "setting": "[10]", "value": "inactive"}, {"measurement": "Potency", "setting": "[11]", "value": "2000 nM (active)"}, {"measurement": "activity change, negative = inhibition", "setting": "[12]; at 57.5 µM (top of the series)", "value": "1.9% (inactive)"}, {"measurement": "max response", "setting": "[12]; measured here: cell count channel max response", "value": 8.44, "unit": "%"}, {"measurement": "max response", "setting": "[12]; measured here: lipid channel max response", "value": 7.63, "unit": "%"}, {"measurement": "Potency", "setting": "[13]", "value": "2000 nM (active)"}, {"measurement": "Potency", "setting": "[14]", "value": "562 nM (active)"}, {"measurement": "Potency", "setting": "[15]", "value": "inactive"}, {"measurement": "Potency", "setting": "[1]", "value": "inactive"}, {"measurement": "Potency", "setting": "[16]", "value": "inactive"}, {"measurement": "outcome", "setting": "[17]", "value": "inactive"}, {"measurement": "activation", "setting": "[18]", "value": "8.39% [at 17.1 µM] (inactive)"}, {"measurement": "activity change, negative = inhibition", "setting": "[19]", "value": "-12.8% [at 12.7 µM] (inactive)"}, {"measurement": "outcome", "setting": "[20]", "value": "inactive"}]}
{"smiles": "N#Cc1c(-c2cccc(Br)c2)no[n+]1[O-]", "values": [{"measurement": "Potency", "setting": "[1]", "value": "inactive"}]}
{"smiles": "Cc1cc2c(s1)c1cnn(Cc3ccc(C(F)(F)F)cc3)c(=O)c1n2C", "values": [{"measurement": "Potency", "setting": "[1]", "value": "inactive"}]}
{"smiles": "COc1ccccc1/C=C/C(=O)NCCc1nc2ccccc2n1CCOc1ccc(C)cc1", "values": [{"measurement": "Potency", "setting": "[1]", "value": "inactive"}]}
